Reference: PubChem BioAssay AID1578 (Sanford-Burnham Center for Chemical Genomics, 2009)
Screen size: about 290,000 compounds; about 3,000 (1%) were called active. Cut-off read from the data, not from the text of the source: active = inhibition mostly above about 36% (no sharp cut-off); inactive = mostly below about 34%. Shown is part of a subset that was picked to be rich in actives.

Test: inhibition of NOD1-driven NF-kB reporter – cell-based, luminescence, uHTS, primary screen (AID 1578);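 note: HEK-293T reporter cells stimulated with the NOD1 agonist gamma-tri-DAP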
Settings: NOD1-driven NF-kB luciferase reporter cells, at 4 µM, stronger effect = higher value

SMILES	inhibition
COc1ccc(-c2csc(/C(C#N)=C\c3ccc(O)c([N+](=O)[O-])c3)n2)cc1OC	78.3% (active)
Cc1cc(C)n(-c2ccc(C(=O)Nc3ccccn3)cc2)n1	-30.3% (inactive)
CCN1CCN(Cc2ccc(NC(=O)c3ccc(C)c(NC(=O)C(=O)c4c[nH]c5ccccc45)c3)cc2C(F)(F)F)CC1	67.1% (active)
O=C(NC(=S)Nc1nc(-c2cccc([N+](=O)[O-])c2)cs1)c1ccccc1Cl	-36.4% (inactive)
COc1ccccc1OCc1n[nH]c(=S)n1Cc1ccccc1	-18.7% (inactive)
CCCCn1c(NC(=O)c2ccccc2)c(C#N)c2nc3ccccc3nc21	88.5% (active)
Cc1nc2ccc3[nH]snc3c2n1	20.2% (inactive)
Cc1cc(C)c2c(N)c(C(=O)c3ccc(Cl)cc3)sc2n1	6.3% (inactive)
CCCC(C)c1nc(C(N)=O)c2[nH]c(=O)n(-c3ccc(OC)c(OC)c3)c2n1 (centres undefined)	-11.9% (inactive)
Cc1cc(C)c2c(N)c(C(=O)c3ccc(Br)cc3)oc2n1	68.7% (active)
Cc1ccc(CSc2nnc3ccc(-c4ccncc4)nn23)cc1	-23.9% (inactive)
CN(C1CCCCC1)S(=O)(=O)c1ccc(NC(=O)c2ccco2)cc1	1.3% (inactive)
COc1ccc2sc3ccccc3c(=O)c2c1OC	97.4% (active)
COc1cc(NC(=O)CSc2nccc(=O)[nH]2)c(C)cc1[N+](=O)[O-]	-24.5% (inactive)
COc1ccc(S(=O)(=O)n2c([N+](=O)[O-])cnc2C)cc1OC	-2.3% (inactive)
CC(=O)N(c1ccc(Cl)cc1)c1cn(C(C)=O)c2ccccc12	-16.5% (inactive)
CCOC(=O)N/N=C/c1c(C)c(C(=O)c2ccc(F)cc2)n2ccccc12	48.9% (active)
COc1ccc2nc(-n3c(O)c(C4=c5ccccc5=NC4=O)[nH]c3=S)sc2c1	93% (active)
CCOC(=O)Cc1nn(C(C)C)c(=O)c2ccccc12	-21.4% (inactive)
Nc1nnnn1/N=C/C(Br)=C/c1ccccc1	95.9% (active)
c1ccc(Nc2ccnc(Nc3ccccc3)n2)cc1	8.8% (inactive)
Cc1cc(Cl)ccc1NC(=O)CCCN1C(=O)CCC1=O	1.3% (inactive)
COc1ccc(Cl)cc1C(=O)Nc1cccc2ncccc12	13.1% (inactive)
Cc1ccc(S(=O)(=O)C(C#N)c2nc3ccccc3nc2N2CCCCC2)cc1 (centres undefined)	-4.7% (inactive)
Cc1ccc(C(C)NC(=S)NCc2ccc(F)cc2)cc1C (centres undefined)	-16.4% (inactive)

SMILES	inhibition
Cc1ccc(Nc2nnc(-c3ccc4c(c3)OCO4)o2)c(C)c1	-19.5% (inactive)
O=C(/C=C/c1ccc(OCc2ccccc2)c(OCc2ccccc2)c1)c1cccnc1	87.9% (active)
CC(CN1CCOCC1)OC(=O)c1ccc(Br)cc1 (centres undefined)	-14.8% (inactive)
COc1cc(C(=O)OCC(=O)Nc2ccc(F)cc2F)cc(OC)c1OC	3.5% (inactive)
CC1CC(C)CN(Cc2nc(N)nc(Nc3ccc4ccccc4c3)n2)C1 (centres undefined)	-11.4% (inactive)
N=c1ccn(Cc2ccc(Cl)c(Cl)c2)cc1	79.2% (active)
CCOC(=O)CCCCCN1C(=O)c2cccc3cccc(c23)C1=O	-23.8% (inactive)
O=C(CS(=O)c1ccc(C(F)(F)F)cc1[N+](=O)[O-])Oc1ccccc1 (centres undefined)	21.2% (inactive)
Cc1[nH]c(=O)[nH]c(=O)c1S(=O)(=O)Nc1ccc(Oc2ccccc2)cc1	-23.1% (inactive)
COc1ccc(C(=O)NCc2ccc(-c3nc4ccccc4s3)cc2)cc1OC	-86.1% (inactive)
Cc1csc2c(N3CCN(C(=O)Nc4ccc(OC(F)(F)F)cc4)CC3)ncnc12	22.6% (inactive)
CCCCn1c(Cc2ccccc2)nnc1SCC(=O)Nc1cc(C)on1	112% (active)
O=C(Cc1ccc(Cl)cc1Cl)Nc1cccc(S(=O)(=O)Nc2ccccc2F)c1	-7.5% (inactive)
CN1CCN(C(=O)c2ccc(CSc3ccc(Cl)cc3)cc2)CC1	-13.5% (inactive)
CCOc1cccc(C(=O)Nc2ccc(S(=O)(=O)Nc3cc(C)on3)cc2)c1	-2% (inactive)
Cc1nn(CC(=O)NCC(C)c2ccccc2)c(=O)c2cccn12 (centres undefined)	-28.8% (inactive)
Cc1cc(C(=O)CN2C(=O)C(=O)N(Cc3ccccc3)C2=O)c(C)n1CC1COc2ccccc2O1 (centres undefined)	27.8% (inactive)
CCC(C(=O)OC(C)C(=O)Nc1ccc(Cl)cn1)c1ccccc1 (centres undefined)	-32.2% (inactive)
COc1cc2ccccc2cc1C(=O)Nc1ccc2oc(=O)ccc2c1	46.4% (inactive)
CN(Cc1ccccc1)C(=O)c1ccccc1NC(=O)c1ccco1	54.5% (active)
COc1ccc(CN(C)C(=O)c2cnc(OC)cc2C(F)(F)F)c(OC)c1	1% (inactive)
O=S(=O)(Nc1ccc(N2CCOCC2)cc1)c1cccs1	-20.1% (inactive)
O=C(c1ccccc1)c1c[nH]c2ccccc12	-14.2% (inactive)
COc1ccc(NC(=O)Nc2nnc(-c3cccs3)s2)cc1	-3% (inactive)
CC(C)[C@@H]1COC(c2cccc(C3=N[C@H](C(C)C)CO3)c2)=N1	-29% (inactive)

SMILES	inhibition
COc1cccc(NC(=O)Nc2nc(SC)ns2)c1	-38% (inactive)
N#Cc1c(NC(=O)c2ccccc2)sc2c1CCC2	-29.6% (inactive)
O=C(NCCNC(=O)c1ccccc1F)c1ccccn1	-8.2% (inactive)
O=C(O)CSCC(=O)N1CCc2c([nH]c3ccccc23)C1C(F)(F)F (centres undefined)	-8.5% (inactive)
Cc1ccc2c(c1)N(CC(=O)NC1CCCC1)C(=O)CO2	-27.1% (inactive)
S=C(Nc1ccc(Nc2ccccc2)cc1)Nc1ccccn1	74.1% (active)
COc1cc(-c2nnc3sc(C4CCCCC4)nn23)cc(OC)c1OC	-20.6% (inactive)
COc1cccc(NC(=O)N2CCCC(C(=O)NCc3ccc(F)cc3)C2)c1 (centres undefined)	-13.5% (inactive)
O=[N+]([O-])c1ccc(-c2ccc(/C=N/Nc3nc(N4CCCCC4)nc(N4CCCCC4)n3)o2)cc1	7.6% (inactive)
CCOC(=O)C1CCN(S(=O)(=O)c2ccc(C)c(C)c2)CC1	-13.2% (inactive)
O=C(COc1ccc2ccc(=O)oc2c1)Nc1cccnc1	-31.3% (inactive)
COCc1cc(=O)[nH]c(=S)[nH]1	-3.8% (inactive)
Cc1cc(NC(=O)c2ccccc2)n(-c2nc3ccccc3[nH]2)n1	-15% (inactive)
COC(=O)[C@@]1(Cc2ccc(F)cc2)[C@@H]2[C@@H](CC(=O)[C@H]2CC(=O)C(=O)N(C)C)CN1C(=O)c1ccccc1	-29.5% (inactive)
COc1ccc2cc(C(=O)/C=C/c3cc(OC)c(O)c(OC)c3)ccc2c1	62.6% (inactive)
COc1ccc(C2CC(c3cccs3)=NN2c2nc(-c3ccccc3)cs2)cc1OC (centres undefined)	-16.1% (inactive)
CC(=O)Nc1ccc(N=Cc2c(O)c(C(=O)Nc3ccccc3)cc3ccccc23)cc1	39.6% (inactive)
CC(=O)N1c2ccc(S(=O)(=O)N3CCC(C(=O)Nc4cccc(C)c4)CC3)cc2CC1C (centres undefined)	-24.4% (inactive)
Cc1nn(-c2ccccc2)c(=O)c2ccccc12	-47.4% (inactive)
NC(=S)NN=C1c2cc(OCCN3CCOCC3)ccc2-c2ccc(OCCN3CCOCC3)cc21	42.8% (active)
COc1ccc(-c2cc(C)no2)cc1S(=O)(=O)NCCCN1CCN(c2ccccc2)CC1	-7.4% (inactive)
CC1C=CCC2C(=O)N(c3cccc(C(=O)Nc4ccc(Br)cc4)c3)C(=O)C12 (centres undefined)	-16.6% (inactive)
CCn1cc(C(=O)OCC(=O)c2cc(C)n(-c3ccccc3)c2C)c(=O)c2ccc(C)nc21	6.2% (inactive)
COc1ccccc1N1CCN(CC(O)c2ccc3cc[nH]c3c2)CC1 (centres undefined)	-10.9% (inactive)
Cc1cc(C)n(C(=O)CCCCCCCC(=O)n2nc(C)cc2C)n1	-26.9% (inactive)

SMILES	inhibition
O=C(Nc1cccc(F)c1)N1CCC(n2c(=O)[nH]c3ccccc32)CC1	-2.7% (inactive)
Cc1nn(-c2ccccc2)c2c1P(=O)(O)/C(=C1\N(C)c3ccccc3C1(C)C)C=N2	-9% (inactive)
Cc1cc(N/N=C/c2cccc(Cl)c2)nc(-n2nc(C)cc2C)n1	-0.3% (inactive)
Cc1cc(C)c(C)c(/C=C(/C#N)C(N)=S)c1C	14.2% (inactive)
Cc1ccc(NC(=O)N(Cc2nc3ccccc3c(=O)[nH]2)Cc2cccs2)cc1	-2.2% (inactive)
N=c1ccn(Cc2cccc(Cl)c2)cc1	8.9% (inactive)
Cc1occc1C(=O)Nc1ccc2c(c1)OCCO2	-15% (inactive)
CC(=O)Nc1nnc(CSCc2ccccc2F)s1	-5.5% (inactive)
COC(=O)c1ccc(/C=N/NC(=O)c2ccc3nc[nH]c3c2)cc1	-10.6% (inactive)
CCC(=O)Nc1cc2nn(-c3ccc(OC)cc3)nc2cc1C	-20% (inactive)
CC(CC(=O)Nc1ncc([N+](=O)[O-])s1)c1ccccc1 (centres undefined)	-19.5% (inactive)
O=c1[nH]c(C2CCN(S(=O)(=O)Cc3ccccc3)CC2)nc2c1nnn2Cc1cccc(Cl)c1	-7.8% (inactive)
COCc1cc(S(=O)c2ccc(Cl)cc2)nc(C)n1 (centres undefined)	84.6% (active)
Cc1cccc(NC(=O)c2ccc(C(=O)Nc3cccc(C)c3)nc2)c1	62.8% (active)
O=C1c2cccc3cc([N+](=O)[O-])cc(c23)C(=O)N1/N=C/c1ccc(O)cc1O	8.5% (inactive)
COc1cccc(CNC(=O)CN(C)S(=O)(=O)c2cccc3cccnc23)c1	-2.3% (inactive)
Cc1cccc(NS(=O)(=O)c2cc(NC(=O)CC(=O)c3ccc([N+](=O)[O-])cc3)ccc2C)c1	41.5% (inactive)
CC(=O)Nc1ccc(OC(=O)c2cc3cc(Br)ccc3oc2=O)cc1	7.6% (inactive)
CCOC(=O)C1=C(N)Oc2cc(O)ccc2C1c1cccc([N+](=O)[O-])c1 (centres undefined)	41.2% (inactive)
Cc1cc2oc(=O)cc(C)c2cc1NC(=O)CCC(=O)O	-10.8% (inactive)
CN(C)c1c(F)cc(C(=O)NC(=O)NCc2cccnc2)cc1F	-15% (inactive)
CC1CCCCC1NC(=O)CCn1ccc2cc(S(=O)(=O)N3CCCC3)ccc21 (centres undefined)	13.3% (inactive)
C=CCn1cnc2c(nnn2-c2ccc(C)c(C)c2)c1=O	-34.3% (inactive)
O=C(O)c1ccc(N=Cc2c(O)ccc3oc4c(c23)CCCC4)cc1	60% (active)
